Only some compounds are listed: those with a hit (about 6.7% of all), similar ones and a draw of the others.
KB-V1 MDR tox = qHTS assay for MDR1-selective chemotherapeutics: Primary screen using the drug-selected MDR subline cells KB-V1 | 400,000 tested, 3.4% active | Potency, µM (titrated, usually from 46.1 µM), usual class: cytotoxic | KB-V1 MDR cells viability, CellTiter-Glo, 72 h; also: % is scaled to controls: 0 for no effect and ±100 for the full control effect; nearly all actives have a fitted effect of over 60% in size
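KB-V1 cells (P-gp-expressing MDR subline of KB-3-1) in phenol-red-free DMEM with 10% FBS were exposed to library compounds over a concentration series for 72 h at 37 degrees C. Viability read by CellTiter-Glo luminescence; concentration-effect curves fitted after normalization.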
PINK1 expr mod = A Quantitative High throughput Screen to Identify Chemical Modulators of PINK1 Expression; Potency, µM (doses to about 76.6 µM), without a hit: at the highest dose activation (PINK1 increase), hits mostly activators; PINK1 immunofluorescence, high-content cytometry, 24 h; 410,000 tested, 0.2% active; AID 624263, 2012; active = well fitted activation curve with a large enough effect; inconclusive = small, poorly fitted or top-dose-only effect; cell line not stated here; also: % of control where 0% means no effect; nearly all actives have a fitted effect of over 65% in size
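Compound titrations (5 concentrations, 24 h) on a stable cell line; DMSO and CCCP controls. Endpoint: fixed-cell PINK1 immunofluorescence with mitochondrial, cell and nuclear markers, scanned by microplate cytometer.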
MCF10A rereplic = A quantitative high throughput screen for small molecules that induce DNA re-replication in MCF 10a normal breast cells. MCF 10A DNA re-replication, Hoechst nuclear intensity, 48 h. AID 624296, 2012. 350,000 tested, 2.9% active. Potency, µM (top dose mostly 46.1 µM), for the others: at the top dose activity, positive = re-replication, most hits filed as activators; also: % of control where 0% means no effect; nearly all actives have a fitted effect of over 50% in size
KB-3-1 cytotox = qHTS assay for MDR1-selective chemotherapeutics: Primary screen using the parental adenocarcinoma cell KB-3-1; KB-3-1 viability, CellTiter-Glo ATP luminescence, 72 h; Potency, µM (series often up to 46.1 µM), actives largely listed as cytotoxic; 400,000 tested, 1.4% active; also: % is scaled to controls: 0 for no effect and ±100 for the full control effect; nearly all actives have a fitted effect of over 60% in size
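Luminescent ATP read-out (CellTiter-Glo) measures survival of drug-naive KB-3-1 cells after 72 h compound exposure at 37 °C. Titration series was screened from lowest to highest concentration, with DMSO vehicle plates as background controls.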
SW480 rereplic = A quantitative high throughput screen for small molecules that induce DNA re-replication in SW480 colon adenocarcinoma cells | SW480 DNA re-replication, Hoechst DNA content imaging, 48 h | Potency, µM (doses to about 46.1 µM), for inactives: top-dose re-replication activation, actives largely listed as activators | 340,000 tested, 1.8% active | AID 624297, 2012; also: % of control where 0% means no effect; nearly all actives have a fitted effect of over 55% in size
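Readout is total intensity of Hoechst-stained nuclei, excited at 405 nm and collected at 500-530 nm. Compound treatment lasted 48 hr at 37 C in 5% CO2 before staining.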
* marks the source's active call; other numbers are inactive results; i = inactive; u = inconclusive; x = no result shown; [ ] = dose if it differs, or a comment. Unless noted, calls follow the shape of the dose curve; as a rule, active = well fitted curve in the direction sought with a large enough effect; inconclusive = small, poorly fitted or top-dose-only effect, or another doubt; inactive = no such curve, though single readings can be large; an effect the other way counts as inactive or inconclusive. Potency is read from the fitted curve at half-maximal effect.

SMILES	KB-V1 MDR tox	PINK1 expr mod	MCF10A rereplic	KB-3-1 cytotox	SW480 rereplic
Cc1onc(-c2c(F)cccc2Cl)c1C(=O)NC(=S)NC1CCS(=O)(=O)C1 (stereo not drawn)	23µM*	-2%	17%	i	0%
Cc1ccc(CC(=O)Nc2ccc(Cl)cn2)cc1	i	0%	-2%	i	11%
COCc1nnc(NC(=O)C2CCN(C(=O)c3ccccc3)CC2)s1	i	0%	x	i	x
Cc1c(CN2CCOc3c(O)cc(-c4nc5ccccc5s4)cc3C2)cnn1C	x	1%	x	x	x
Cc1cc(NC(=O)/C=C/c2ccc(Cl)cc2)no1	i	u	9%	i	6.5µM*
Cc1ccc(C(=O)Cn2c(C(=O)/C=C/c3ccccc3)nc3ccccc32)cc1	13µM*	-1%	23µM*	u	u
Cc1ccc(S(=O)(=O)N2CCCCC2CCNC(=O)C(=O)NCc2cccnc2)cc1 (stereo not drawn)	u	5%	u	8.2µM*	16µM*
COc1ccc(/C=N/Nc2ncc(Br)cn2)c(OC)c1	i	8%	-5%	i	-30%
CCN(C(=O)c1coc(=O)c(Br)c1)c1ccc2c(c1)OCO2	i	u	13µM*	i	u
CC(C)OC(=O)/C(=C/c1ccc(Br)cc1)NC(=O)c1ccco1	16µM*	0%	3%	i	-61%
CCOC(=O)c1cnc(-n2nc(C)cc2C)nc1N(CC)CC	1.6µM*	4%[38.3 µM]	-1%	i	u
CCn1c2ccccc2c2cc(NC(=O)c3ccc(C)c([N+](=O)[O-])c3)ccc21	i	3%	-1%	u	-3%
CCCNC(=O)C1(C)CCCN(Cc2ccccc2F)C1 (stereo not drawn)	i	-1%	x	i	x
Cc1cccc(NC(=O)c2cccc(Cn3cc(Br)c([N+](=O)[O-])n3)c2)c1C	12µM*	4%	-4%	u	-2%
Cc1cc(C)nc(N2CCCC(C(=O)NC(C)CCc3ccco3)C2)n1 (stereo not drawn)	10µM*	0%[38.3 µM]	5%	i	0%
COc1ccc(Cl)cc1Nc1nc(C)nc2c1nnn2Cc1ccccc1	i	6%	u	i	1%
Cc1cc(C(=O)NC2CCCc3c2cnn3-c2cccc(C)c2C)no1 (stereo not drawn)	u	3%	24%	1.8µM*	0%
CC(=O)N1CCc2c(sc3c2c(=O)n(-c2cccc(Cl)c2)c(=O)n3Cc2ccc(F)cc2Cl)C1	i	2%	x	i	x
CC(=O)Nc1nonc1-c1nnc(SCC(=O)Nc2cc(C)cc(C)c2)n1C	i	0%	x	i	x
COc1ccc(NC(=O)CSc2nc3ccccc3nc2N2CCCC2)cc1Cl	i	4%	23µM*	i	9%
COc1ccc(Br)cc1CNC(=O)c1cnc2sc(N3CCCC3)nn2c1=O	x	0%	x	x	x
Cc1nc([N+](=O)[O-])c(Br)n1Cc1ccccc1	u	11%	u	u	28%
CC1CC(C)CN(S(=O)(=O)c2ccc(C(=O)N3CCOCC3)cc2)C1 (stereo not drawn)	x	1%	1%	x	-8%
COc1ccccc1C1CN(Cc2cccc(O)c2)Cc2ccccc2O1 (stereo not drawn)	x	7%	x	x	x
COc1cccc(CNC(=O)C2CCN(S(=O)(=O)c3ccccc3)CC2)c1	21µM*	-2%	2%	i	1%
SMILES	KB-V1 MDR tox	PINK1 expr mod	MCF10A rereplic	KB-3-1 cytotox	SW480 rereplic
CCN(CC(=O)Nc1ccccc1C(F)(F)F)C(=O)CN1C(=O)NC2(CCCC2)C1=O	i	1%	-1%	i	-38%
NNc1nc2cccnc2n(CCNc2ncc(C(F)(F)F)cc2Cl)c1=O	u	u	21µM*	u	1%
COc1ccc(OCc2cc(=O)c3ccc4c(c3o2)C=CC(C)(C)O4)cc1OC	i	3%	16%	i	-51%
COc1ccc(/C=N/NC(=O)c2cc3c(ccc4ccccc43)o2)cc1OC	u	5%	16µM*	u	u
Cc1ccc(NC(=O)Cn2c(=O)n(Cc3ccc4c(c3)OCO4)c(=O)c3ccc(C(=O)NC4CCCCC4)cc32)c(C)c1	i	-5%	x	i	x
NC(=O)c1cc([N+](=O)[O-])ccc1NCC1CCCCC1	i	6%	27%	i	-12%
O=C(O)c1c(-c2ccccc2)cnc2ccccc12	i	0%	x	i	x
Cc1ccccc1-c1nc(CN2CCC(C(=O)NCCc3ccccc3)CC2)c(C)o1	i	-1%	x	i	x
Cc1ccc(S(=O)(=O)N2CCN(C(=O)CC(C)n3nc(C)c(Cl)c3C)CC2)cc1C (stereo not drawn)	i	3%	-10%	i	-12%
COc1cc(C(C)=O)ccc1Oc1ncnc2c1cnn2-c1ccc(C)c(C)c1	i	6%	15%	i	3%
COc1cccc(CN2CCC2(C)C(=O)NCc2cccc(C(F)(F)F)c2)c1OC (stereo not drawn)	i	1%	x	i	x
COc1ccc(C2C(=O)N(C3CCCCCC3)CC(=O)N2Cc2ccccc2)cc1 (stereo not drawn)	x	2%	x	x	x
Cc1cccc(NCc2ccc(O)c3ncccc23)c1C	i	16µM*	u	u	u
COc1cc(C2C3=C(CCCC3=O)Nc3ccc4ncccc4c32)ccc1O (stereo not drawn)	i	4%	15µM*	u	23µM*
COc1ccc(Nc2nc(-c3cccs3)nc3ccccc23)cc1	18µM*	0%	16µM*	u	2%
Cc1onc(-c2ccccc2)c1C(=O)NC(=S)Nc1sc2c(c1C#N)CCCC2	i	3%	u	i	3%
O=C(Cn1c(SCc2ccccc2F)nc2ccncc21)Nc1ccccc1C(F)(F)F	i	8%	x	i	x
CCc1ccc(-n2c(SCC(=O)c3ccc4c(c3)NC(=O)CO4)nc3ccccc3c2=O)cc1	u	4%	-4%	21µM*	1%
Clc1ccc(/C=C\c2nccc3c2[nH]c2ccccc23)cc1	u	u	2.6µM*	i	9.2µM*
COc1ccc2nc3ccccc3nc2c1NC(=O)c1ccc(Cl)cc1	i	u	18%	i	0%
COc1ccc(/C=C2/CSC/C(=C/c3ccc(OC)c(OC)c3)C2=O)cc1OC	1.5µM*	-1%	u	4.6µM*	2.9µM*
NNC(=O)c1oc2nc(-c3ccccc3)cc(-c3ccccc3)c2c1N	i	1%	18µM*	i	u
COc1ccc(N(C(=O)c2snc(C(N)=O)c2N)C(C(=O)NC2CCCC2)c2ccc3ncccc3c2)cc1 (stereo not drawn)	i	-2%	u	i	u

Bioassay records (PubChem)
